The list is not random: actives were taken first. Their share in the collection is about 15%.
HCV inh: HCV inhibition; Huh7.5.1 HCVcc-Cre infection, luciferase reporter, 44 h; Potency, µM (series often up to 41.8 µM), actives largely listed as inhibitors; 340,000 compounds, 3.4% hits; AID 651820
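Cells (1,000/well) were plated 4 h before compound, then infected with HCVcc-Cre virus (~0.5 moi). After 44 h further culture, infection was read as luciferase luminescence following a 15 min substrate incubation at room temperature.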
Pf growth 48h: inhibits P. falciparum growth in the first generation, 48 h; P. falciparum luciferase growth in erythrocytes, 48 h; AID 504832; Potency, µM (series often up to 28.7 µM), actives largely listed as inhibitors; 310,000 compounds, 5.9% hits
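Parasite viability was followed by luminescence of a genomically integrated firefly luciferase. Cultures held 0.1% parasitemia at 2% hematocrit (final), incubated under 5% CO2 at 37 C.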
HCMV inh: human cytomegalovirus inhibition | HFF cells, HCMV-luciferase reporter, 72 h; stronger effect = lower value | activity change, negative = inhibition, % at 57.5 µM | 410,000 compounds, 4.5% hits | AID 1259415; in the data active means activity change below about -60%; inconclusive means no clear call, values can overlap the other calls; inactive means above about -39%
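Screen run at 2 compound doses on HFFs infected with reporter HCMV, MOI 1 PFU/cell. Luciferase activity from cell lysates at 72 h post infection gave inhibition relative to buffer-only and Salinomycin wells.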
SARS PLP yeast: SARS-CoV PLP inhibition in yeast. S. cerevisiae expressing SARS-CoV PLpro, growth rescue. Potency, µM (doses to about 32.9 µM), hits mostly activators. 330,000 compounds, 0.19% hits; calls by dose curve; further: nearly all actives have a fitted effect of over 55% in size
Sm TGR block: inhibitors of Schistosoma mansoni thioredoxin glutathione reductase; Potency, µM (doses to about 114 µM), actives largely listed as inhibitors; 360,000 compounds, 3% hits; AID 485364; purified TGR, DTNB reduction, TNB absorbance 405 nm; Q962Y6; further: nearly all actives have a fitted effect of over 60% in size
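Kinetic colorimetric format: TGR-catalysed, NADPH-driven DTNB reduction monitored via TNB absorbance. Enzyme dispensed at 20 nM; compound exposure 15 min at room temperature before reaction start.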
Pf growth 96h: inhibits malaria parasite growth, 96 h; Potency, µM (titrated, usually from 28.7 µM), usual class: inhibitors; 320,000 compounds, 6.9% hits; P. falciparum luciferase reporter growth, 96 h
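Luminescence readout: decreased luciferase signal marks inhibited growth of reporter-expressing P. falciparum in infected red cells (2% hematocrit, 0.05% parasitemia final), exposed to compound two generations (96 h, 37 C, 5% CO2).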
HCV confirm: HCV inhibition, cherry-pick confirmation. 640 compounds, 78% hits. shares compounds with HCV inh. HCVcc-Cre infectious virus cell assay, luciferase, inhibition. Potency, µM (series often up to 41.8 µM), actives largely listed as inhibitors. AID 720575; further: nearly all actives have a fitted effect of over 80% in size
HCV host tox: host cell cytotoxicity counter-screen for HCV inhibitors. HCV host cell line cytotoxicity counterscreen. shares compounds with HCV inh. Potency, µM (series often up to 41.8 µM), usual class: inhibitors. 640 compounds, 22% hits;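 further: 44 h compound exposure; nearly all actives have a fitted effect of over 55% in size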
Numbers stand for hits; n = inactive; u = inconclusive; x = no result shown. Unless noted, the call rests on the fitted dose curve; in most records, active means well fitted curve in the direction sought with a large enough effect; inconclusive means small, poorly fitted or top-dose-only effect, or another doubt; inactive means no such curve, though single readings can be large; an effect the other way counts as inactive or inconclusive.

SMILES	HCV inh	Pf growth 48h	HCMV inh	SARS PLP yeast	Sm TGR block	Pf growth 96h	HCV confirm	HCV host tox
COc1ccccc1C(=O)Nc1ccnn1C1CCN(C(=O)c2ccoc2)CC1	n	x	n	x	x	x	x	x
O=C(Nc1c2c(nn1-c1ccc([N+](=O)[O-])cc1)CS(=O)(=O)C2)c1ccco1	n	n	n	u	n	u	x	x
N#Cc1c2ccc(O)cc2n2ccccc12	7.08µM	n	u	n	u	n	22.3µM	n
C/C(=N/NC(=O)c1cccc(N2CCCC2=O)c1)c1ccncc1	n	n	n	n	n	n	x	x
COc1ccc2c(C)cc(SCc3c(C)noc3C)nc2c1	6.31µM	n	n	n	n	n	22.3µM	n
COc1cc(C)c(C(=O)Oc2cc(C)c(C(=O)O)c(O)c2)c(O)c1	0.79µM	n	n	n	n	n	n	n
Cc1ccc(N)cc1N	n	n	n	n	n	u	x	x
Cc1ccccc1S(=O)(=O)Cc1ccc(C(=O)N2CCN(c3cccc(Cl)c3)CC2)o1	x	x	n	x	n	x	x	x
CCOCCCn1c(=N)c(C(N)=S)cc2c(=O)n3cccc(C)c3nc21	u	u	n	n	n	x	19.9µM	n
c1cc2c(cc1C1CCCCC1)c1c3n2CCCNC3CCC1 (configuration not stated)	3.5µM	u	n	n	n	n	28µM	31µM
COc1ccc(Nc2nc(NC(C)(C)C)nc(N3CCOCC3)n2)c(OC)c1	7.08µM	u	-61.3	n	x	n	7.05µM	n
COc1cc2c(=O)c(C(=O)c3ccc(F)cc3)cn(Cc3cccc(F)c3)c2cc1OC	x	x	n	x	n	x	x	x
CC1CCN(CCCCOc2ccccc2-c2ccccc2)CC1	u	10.4µM	u	n	n	n	19.9µM	n
Clc1ccccc1N1CCN(c2ncnc3c2c(-c2ccccc2)cn3-c2ccccc2)CC1	x	x	n	x	n	x	x	x
COc1cc(/C=C(/NC(=O)c2ccccc2)C(=O)Nc2ccccc2)c([N+](=O)[O-])cc1OC	u	n	n	n	n	n	x	x
COc1ccc(-c2cc3c(o2)CCCC3OCCN2CCOCC2)cc1 (configuration not stated)	x	x	n	x	x	x	x	x
COc1ccc(C(C#N)=Cc2cc(OC)c(OC)c(OC)c2)cc1	x	x	n	x	x	x	x	x
Nc1nc(-c2ccccc2)ns1	n	x	n	x	x	x	x	x
COc1ccccc1Nc1nc2nonc2nc1N1CCCCC1C (configuration not stated)	u	n	u	n	n	u	u	n
Cc1cc2[nH]c3c(c[n+](C)c4ccccc34)c2cc1C	5.01µM	0.465µM	-98.3	n	n	u	15.8µM	u
Oc1ccc(C[C@H]2CNC(=S)N2CC2CCCN2C[C@H](Cc2ccc(O)cc2)N2C[C@H](Cc3ccccc3)N(CC3CCCCC3)C2=S)cc1 (some centres not stated)	2.51µM	x	u	x	x	x	8.87µM	n
O=C(C1=C[C@@H](C2CC2)C[C@@H](OCc2ccc(CO)cc2)O1)N1CCN(Cc2ccc3c(c2)OCO3)CC1	n	n	n	n	n	n	x	x
Cc1nc2ccc(NC(=O)CCC3CCCC3)cc2s1	n	n	n	n	n	n	x	x
COc1cc(C2CC(=O)N3CN(Cc4ccco4)CSC3=C2C#N)ccc1OCc1ccccc1 (configuration not stated)	u	x	n	n	n	u	x	x
COc1ccc(NC(=O)Nc2cccc(Cl)c2Cl)c(OC)n1	2.82µM	u	-70.0	n	n	9.28µM	u	n
SMILES	HCV inh	Pf growth 48h	HCMV inh	SARS PLP yeast	Sm TGR block	Pf growth 96h	HCV confirm	HCV host tox
COc1ccccc1-c1sc2cc3c(cc2c1-c1ccc2c(c1)OCO2)OCO3	n	u	u	n	n	u	x	x
CCOC(=O)c1cc2c(=O)n3ccccc3nc2n(CCCOC)c1=NC(=O)C(C)(C)C	u	n	n	n	n	n	u	n
CCc1ccccc1NC(=S)/N=C(\N)Nc1nc(C)c2cc(C)ccc2n1	u	2.9µM	u	n	n	u	10µM	u
CCCCn1c(SCc2nc3ccccc3s2)nc2cc(S(N)(=O)=O)ccc21	u	x	n	n	n	u	17.7µM	n
CC1CN(C)C(C)c2c1oc1ccc([N+](=O)[O-])cc21 (configuration not stated)	u	n	n	n	n	n	25µM	n
CC1CC(C)C(=O)C(C(CC2CC(=O)NC(=O)C2)OC(=O)CC(=O)c2ccccc2)C1 (configuration not stated)	5µM	x	-98	x	x	x	13µM	n
CCN(C[C@H]1N[C@@](Cc2ccccc2)(C(=O)OC)[C@H]2C(=O)N(Cc3ccccc3)C(=O)[C@@H]12)S(=O)(=O)c1ccc(C(F)(F)F)cc1	7.08µM	x	n	n	x	x	u	n
c1ccc2c(c1)CCN(c1ncnc3c1[nH]c1ccccc13)C2	2.51µM	5.22µM	-66.2	n	n	7.38µM	2.8µM	6.28µM
OC1CCN(c2c3c(nc4cc(-c5ccc(F)cc5)nn24)CCC3)CC1	u	u	n	n	n	u	4.99µM	n
COc1ccc([N+](=O)[O-])cc1NC(=O)c1ccco1	u	n	n	n	n	n	u	n
Cc1ccccc1NCc1cccn1-c1nnc(N2CCC(C)CC2)s1	x	x	n	x	n	x	x	x
O=C(c1cc(COc2ccc3ncccc3c2)on1)N1CCC[C@H]1CO	u	n	u	n	n	u	7.91µM	14.1µM
O=C(c1ccco1)N1CCN(C(c2ccccn2)c2nnnn2C2CCCC2)CC1 (configuration not stated)	n	n	n	n	u	n	x	x
CCOc1ccc(C(C(=O)NC2CCCCC2)N(C(=O)c2ccco2)c2ccc(-n3cnnn3)c(C)c2)cc1 (configuration not stated)	u	u	n	n	n	n	x	x
CN(Cc1ccccc1)C(=S)NC(=O)c1ccccc1	n	n	n	n	n	n	x	x
Cc1ccc(C)c(N(CC(=O)NC2CCCCC2)C(=O)c2snc(C(N)=O)c2N)c1	u	u	n	n	n	n	x	x
COc1ccc(-c2nc(SCc3ccccc3)n(S(C)(=O)=O)n2)cc1	2.82µM	n	n	n	n	n	n	n
COc1ccccc1NC(=O)C(C)OC(=O)c1cc2ccccc2[nH]1 (configuration not stated)	u	9.28µM	n	n	n	u	7.91µM	17.7µM
Cc1cc(C)c(NC(=O)CSc2nc3ccccc3nc2N2CCCCC2)c(C)c1	x	x	n	x	n	x	x	x
CCn1nc(C)c(CNC(=O)c2ccc(OC3CCN(Cc4ccccn4)CC3)cc2)c1C	1µM	n	-91	n	n	n	0.56µM	1.1µM

Screening data (PubChem BioAssay)
